Screening results deposited in PubChem by National Center for Advancing Translational Sciences (NCATS).
Hits are enriched below; roughly 21% of the tested compounds scored in any of these assays.
NS1 inh: inhibitors of influenza NS1 protein function; AID 2326; Potency, µM (highest dose often 46.1 µM), inactives show at the highest dose activity, positive = more growth; 270,000 compounds, 0.4% hits; further: potency means the concentration at half of the fitted maximal effect; actives are rising curves; nearly all actives have a fitted effect of over 50% in size
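A cell-based growth assay was used: compounds that relieve NS1-induced slow growth of budding yeast raise OD600. Assay medium was yeast nitrogen base with ammonium sulphate and -URA supplement, pH 6.0, with 2% galactose.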
Pf growth 96h: inhibits malaria parasite growth, 96 h; Potency, µM (doses to about 28.7 µM), for the others: at the top dose activity change, negative = inhibition, usual class: inhibitors; 320,000 compounds, 6.9% hits; AID 504834; P. falciparum luciferase reporter growth, 96 h; active means well fitted inhibition curve with a large enough effect; inconclusive means small, poorly fitted or top-dose-only effect, or another doubt; inactive means no such curve, though single readings can be large or run the other way; further: potency means the concentration at half of the fitted maximal effect; on the % scale 0 is the no-effect control and ±100 the full control effect
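Erythrocytes infected with luciferase-expressing P. falciparum were dispensed at 2% hematocrit and 0.05% parasitemia (final), then incubated with compounds 96 hours at 37 C in 5% CO2. Luminescence after detection reagent addition reported growth.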
SARS PLP yeast: inhibitors of SARS-CoV papain-like protease in yeast; S. cerevisiae expressing SARS-CoV PLpro, growth rescue; Potency, µM (titrated, usually from 32.9 µM), for inactives: top-dose activity, positive = growth rescue, actives largely listed as activators; 330,000 compounds, 0.19% hits; AID 485353; further: potency means the concentration at half of the fitted maximal effect; 0% is about no effect; nearly all actives have a fitted effect of over 55% in size
CHX counter: affects cycloheximide protein synthesis inhibition readout, counter-screen. cell reporter, cycloheximide protein synthesis inhibition counterscreen. max response, %. 300,000 compounds, 12% hits. AID 2314; in the data active means max response mostly above about 13%, no sharp cut-off; inactive means mostly below about 14%; further: read at 38.3 µM for the half of the compounds with a filed dose; 0% is about no effect
Shiga inhibitor: Shiga toxin inhibition; Vero cells, Shiga toxin protein synthesis inhibition reporter; inhibition, % at 38.7 µM; 290,000 compounds, 9.2% hits; in the data active means inhibition mostly above about 28%, no sharp cut-off; inactive means mostly below about 43%; further: 0% is about no effect
Pf growth 48h: P. falciparum growth inhibition at 48 hours (one generation) | P. falciparum luciferase growth in erythrocytes, 48 h | Potency, µM (series often up to 28.7 µM), without a hit: at the highest dose activity change, negative = inhibition, hits mostly inhibitors | 310,000 compounds, 5.9% hits; active means well fitted inhibition curve with a large enough effect; inconclusive means small, poorly fitted or top-dose-only effect, or another doubt; inactive means no such curve, though single readings can be large or run the other way; further: potency means the concentration at half of the fitted maximal effect; on the % scale 0 is the no-effect control and ±100 the full control effect
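Growth was read as firefly luciferase luminescence after a 48 h, 37 C, 5% CO2 exposure of compounds to reporter-bearing P. falciparum cultures (0.1% parasitemia, 2% hematocrit final) in Albumax-supplemented RPMI 1640.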
* = called active by the depositor; u = inconclusive; x = no result given; [ ] = another dose, or the depositor's remark. Unless noted, the call rests on the fitted dose curve.

SMILES	NS1 inh	Pf growth 96h	SARS PLP yeast	CHX counter	Shiga inhibitor	Pf growth 48h
Cc1ccc(SCC(=O)O/N=C(\N)c2cccc([N+](=O)[O-])c2)cc1	8%	-4%	-25%	-1	-13	-4%
C#CCOCCOCCOCCNc1nc(N2CCN(C(=O)CCCCCCCCCCNC(=O)Cn3cc(CCCCCN)nn3)CC2)nc(N2CCN(C(=O)CCCCCCCCCCNC(=O)[C@H]([C@@H](C)CC)n3cc(CCCCN=C(N)N)nn3)CC2)n1	x	3.3µM*	-7%	x	x	2.1µM*
Cc1cc(N/C(=N/S(=O)(=O)c2ccc(F)cc2)c2ccccc2)n(-c2ccccc2)n1	1%	2%	-2%	-4	-6	-2%
COc1ccc(OCC(=O)N(Cc2ccco2)C2CCS(=O)(=O)C2)cc1 (stereo not given)	0%	3%	-1%	4	5	0%
Cc1cc(NC(=O)CSc2nccn2-c2cccc(Cl)c2)no1	-21%	-5%	-2%	-1	-6	-9%
CC1=NN(c2ccc(C(=O)O)cc2)C(=O)CC1	22%	3%	3%	29*	44*	41%
O=C(/C=C/Nc1ccccc1)c1ccc(Oc2ncccn2)cc1	-1%	263%	-4%	24*	109*	220%
CCOc1ccc(NC(=O)c2c3c(nc4ccccc24)CCC3)cc1	8%	3.7µM*	-1%	-2	7	4.1µM*
CCOc1ccc(C(C)=O)cc1COC(=O)CCc1cc(OC)c(OC)c(OC)c1	-15%	8.3µM*	3%	-3	1	u
CCC(CO)NCc1ccc(-c2ccccc2)cc1 (stereo not given)	0%	3.7µM*	3%	-5	-8	14%
COC(=O)C1=C(c2ccc(F)cc2OCc2ccccc2)C[C@@H]2CC[C@H]1N2C(=O)N1CCC(O)CC1	x	u	-5%	x	x	12µM*
C#CCOCCOCCOCCNc1nc(N2CCN(C(=O)CCCCCCCCCCNC(=O)[C@H]([C@@H](C)CC)n3cc(CCCCN=C(N)N)nn3)CC2)nc(N2CCN(C(=O)CCCCCCCCCCNC(=O)[C@H](CO)n3cc(CCCCCN)nn3)CC2)n1	x	5.2µM*	-3%	x	x	5.2µM*
COc1ccc(S(=O)(=O)Nc2ccc(-n3cnnn3)cc2)cc1Br	x	0%	-2%	x	x	-25%
O=C(c1ccco1)c1cn(Cc2ccccc2)c2ccccc12	-114%	0%	-24%	38*	77*	x
CC(C)CCNC(=O)c1onc(CSc2ccc(F)cc2)c1C(=O)NCCC(C)C	x	u	1%	x	x	4.1µM*
CCOc1c(Cl)cc(CNC(C)(C)CC(C)(C)C)cc1OC	-6%	x	1%	2	-6	10µM*
Cn1nnc2ccccc2c1=O	x	u	3%	-5	7	28%
O=C(COc1ccc(S(=O)(=O)N2CCOCC2)cc1)N1CCN(Cc2ccc3c(c2)OCO3)CC1	-6%	u	0%	-2	-19	x
CC1CN=C(Nc2ccccc2)S1 (stereo not given)	8%	54%	6%	9	8	5%
COc1ccc(C(=O)NC(=S)N2CCC(C)CC2)cc1Br	-18%	u	2%	18*	29*	87%
COc1ccc(-c2nnn(CC#N)n2)cc1OC	-1%	x	6%	-2	-12	13%
CCOC(=O)/C(C#N)=C\C1=C(N2CCCC2)CC(C)(CC)OC1 (stereo not given)	4%	u	9%	-2	9	-19%
COc1ccc(CCNS(=O)(=O)c2ccc3c(c2)NC(=O)CCS3)cc1OC	10%	u	1%	14	3	u
COc1cccc(CNC(=O)CCC2CCCN(C(=O)c3cccnc3SC)C2)c1 (stereo not given)	9%	-12%	3%	8	18	4%
Cc1ccccc1NC(=S)NC(=O)COc1ccccc1C	7%	20%	-5%	27*	-14	13%
SMILES	NS1 inh	Pf growth 96h	SARS PLP yeast	CHX counter	Shiga inhibitor	Pf growth 48h
Cc1nn2c(nc(N3CCCCC3)c3ccccc32)c1C=O	6%	5.2µM*	-1%	-4	18	3.3µM*
C=CCn1c(=O)c2c(nc3n2CC(C)CN3Cc2ccccc2)n(C)c1=O (stereo not given)	-3%	u	-1%	-8	-2	u
COc1ccccc1NC(=S)NNC(=O)c1cc(C)nn1C	-2%	u	3%	-3	-12	x
COC(=O)c1ccc(-c2ccco2)n1Cc1nc(-c2ccc(OC)c(OC)c2)oc1C	25%	x	-2%	6	13	13µM*
C/C(=N\NC(=O)CSCc1ccc(Cl)cc1)c1ccc(NC(=O)c2ccccc2)cc1	-4%	64%	-13%	23*	21	x
CCc1nnc(NC(=O)CSc2nc3cc(OC)c(OC)cc3cc2C)s1	9%	u	1%	-5	-10	u
CCOC(=O)C(NCCCCl)c1ccccc1 (stereo not given)	6%	77%	12%	5	32	x
CCCCCNC(=O)CCCCn1c(=O)[nH]c2cc(OCC)c(OCC)cc2c1=O	1%	-30%	0%	-5	-10	0%
Cc1cc(C)c2[nH]c(=O)c(C(c3nnnn3C(C)(C)C)N(Cc3ccco3)CC3CCCO3)cc2c1 (stereo not given)	9%	1.9µM*	8%	10	-4	x
O=C(NNS(=O)(=O)c1ccc(F)cc1)c1ccccc1F	5%	u	-5%	9	-12	32%
CCN(CC)C(=O)Oc1ccc(Br)cc1C(=O)Nc1ccc(F)cc1F	-7%	19%	-1%	2	-7	38%
Cc1c(C(=O)N/N=C/c2cccnc2)sc(N)c1C#N	2%	u	1%	12*	26	u
COc1ccc(OC)c2c1cc(C(=O)N[C@@H](Cc1ccccc1)C(=O)O)n2C	5%	13%	2%	-4	-6	15%
CC(=O)C12CCCCC1CC1[C@@H]3CC(C)C4=CC(=O)CC[C@]4(C)C3CC[C@@]12C (stereo not given in full)	1%	u	1%	-1	3	u
C#CCOCCOCCOCCNc1nc(N2CCN(C(=O)[C@H]([C@@H](C)CC)n3cc(CCCN=C(N)N)nn3)CC2)nc(N2CCN(C(=O)[C@H]([C@@H](C)CC)n3cc(CCCN=C(N)N)nn3)CC2)n1	-12%	0.93µM*	4%	-5	19	u
CC(NCC(=O)Nc1cc(S(=O)(=O)N2CCOCC2)ccc1N1CCOCC1)c1ccco1 (stereo not given)	x	5.9µM*	-1%	x	x	u
O=C(OCC(=O)N1CCN(c2ccccc2)CC1)c1ccccc1[N+](=O)[O-]	x	20%	-1%	x	x	7%
COc1ccc(NC(=S)NC(=O)c2cncc(Br)c2)c(OC)c1	4%	24%	-2%	-2	17	38%
COc1ccc(-c2cn3cc(C)ccc3n2)cc1Br	-9%	-6%	-32%	40*	59*	159%
Cc1cccc(N(Cc2ccccc2)C(=O)C2CCN(C(=O)c3ccccc3C)CC2)c1	x	10µM*	-9%	x	x	12µM*
